This passage reports Potency and outcome results from PubChem BioAssay (Tox21).

Assay [1] in a line: qHTS assay to identify small molecule antagonists of the vitamin D receptor (VDR) signaling pathway - cell viability counter screen (AID 743225). Further: nearly all actives have a fitted effect of over 50% in size. Further: potency means the concentration at half of the fitted maximal effect. Summed up:
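Luminescent cell viability (CellTiter-Glo) in VDR-bla HEK 293T cells after 16 h compound exposure at 37C in the presence of 3 nM final 1-alpha,25-dihydroxy vitamin D3.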

Assay [2] in a line: qHTS assay to identify small molecule agonists of the NFkB signaling pathway (AID 1159509; active means well fitted curve in the direction sought with a large enough effect in the signal ratio in the repeat runs, not every such curve was filed as active; the % refers to the signal ratio; further: series mostly up to about 61 µM). Summed up:
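NFkB-bla ME-180 cells with a beta-lactamase reporter under an NF-kB response element were plated overnight, treated with compounds in DMSO for 5 hr at 37 C, then loaded with FRET substrate for 1.5 hr at room temperature.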
For orientation: qHTS replaces the single test concentration by a dilution series.

The nature of assay [3]: qHTS assay to identify small molecule agonists of the NFkB signaling pathway - cell viability counter screen (AID 1159515; calls by dose curve; further: series mostly up to about 61 µM; nearly all actives have a fitted effect of over 55% in size). In outline:
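5 hr compound treatment of NFkB-bla ME-180 cells (2,000/well, seeded overnight beforehand), followed by reporter substrate for 1.5 hr. CellTiter-Glo added afterward; luminescence after 30 min RT.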

Assay [4] can be described thus: qHTS assay to identify small molecule agonists of the endoplasmic reticulum stress response signaling pathway (AID 1159516; active means well fitted activation curve with a large enough effect in the signal ratio in the repeat runs, not every such curve was filed as active; the % refers to the signal ratio). Summed up:
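Reporter HeLa cells (ESRE-beta-lactamase) underwent 5 hr compound incubation at 37 C and 5% CO2 in quantitative HTS format. Detection followed 2 hr of FRET substrate loading at room temperature.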

Assay [5] is described as follows: qHTS assay to identify small molecule antagonists of the retinoid-related orphan receptor gamma (ROR-gamma) signaling pathway - cell viability counter screen (AID 1159520). Further: nearly all actives have a fitted effect of over 50% in size. In outline:
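Tet-on ROR gamma CHO cells were given compounds for 2 hr, then doxycycline hyclate at 1 uM final, and incubated 16 hr at 37 C. Viability was measured as ATP content by CellTiter-Glo luminescence.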

Assay [6] addresses Nuclear receptor ROR-gamma (Homo sapiens) (UniProt P51449). The assay can be described thus: qHTS assay to identify small molecule antagonists of the retinoid-related orphan receptor gamma (ROR-gamma) signaling pathway (AID 1159521;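 further: CHO cells with doxycycline inducible ROR-gamma driving an RORE luciferase reporter; top concentration of the series differs between compounds; nearly all actives have a fitted effect of over 50% in size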). Summed up: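 CHO cells expressing RORγ under a TET-on promoter, luciferase under RORE control. Dox 1 uM final, 16 h; compounds added 2 h prior. Luminescence decrease measured.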

Assay [7] is described as follows: qHTS assay to identify small molecule agonists of the AP-1 signaling pathway - cell viability counter screen (AID 1159525; calls by dose curve; further: nearly all actives have a fitted effect of over 55% in size). Summed up: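 AP-1-bla ME-180 cells in Opti-MEM with 0.5% dialyzed FBS, compound exposure 5 h at 37 C in 15-point titration. Viability read in the same wells as ATP content by CellTiter-Glo luminescence, normalised to tetra-n-octylammonium bromide and DMSO controls.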

Assay [8] is described as follows: qHTS assay to identify small molecule agonists of the AP-1 signaling pathway (AID 1159526; calls by dose curve).
Assay [9] deals with Retinoic acid receptor RXR-alpha (Homo sapiens) (UniProt P19793). The experiment in a line: qHTS assay to identify small molecule agonists of the RXR signaling pathway (AID 1159527; calls by dose curve; further: nearly all actives have a fitted effect of over 35% in size). In outline:
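Beta-lactamase reporter assay, agonist format. Engineered HEK 293T line, charcoal-stripped FBS at 2%, overnight (16 hr) exposure, fluorescence at 460 and 530 nm after 405 nm excitation.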

Assay [10] is described as follows: qHTS assay to identify small molecule agonists of the RXR signaling pathway - cell viability counter screen (AID 1159529).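 Further: HEK 293T cells carrying an RXR-alpha UAS beta-lactamase reporter; series mostly up to about 77 µM; nearly all actives have a fitted effect of over 50% in size.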 In outline:
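Same-well viability check after the LiveBLAzer FRET read: CellTiter-Glo added, luminescence measured after 30 min at room temperature. Reporter HEK 293T cells had been treated with compounds for 16 hr following a 5 hr preincubation.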

Assay [11] in a line: qHTS assay to identify small molecule antagonists of the retinoid acid receptor (RAR) signaling pathway - cell viability counter screen (AID 1159551). Further: nearly all actives have a fitted effect of over 35% in size. In outline:
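Seed C3RL4 cells; next day add compound, then retinol to 1 uM final; incubate 6 h at 37 C; add CellTiter-Glo; read luminescence after 30 min at RT.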

Assay [12] in a line: qHTS assay to identify small molecule antagonists of the retinoic acid receptor (RAR) signaling pathway (AID 1159552; further: nearly all actives have a fitted effect of over 50% in size). Summed up:
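Readout: luciferase luminescence, 30 min post-reagent at RT. Setup: C3RL4 RARE reporter cells, compounds plus retinol 1 uM final, 6 hr incubation at 37 C and 5% CO2.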

The nature of assay [13]: qHTS assay to identify small molecule agonists of the vitamin D receptor (VDR) signaling pathway - cell viability counter screen (AID 743224). Summed up: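 Here cell health was gauged by luminescent ATP detection (CellTiter-Glo, 30 min RT) in VDR-bla cells that had been incubated with test compounds for 16 h at 37C and 5% CO2.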
The nature of assay [14]: qHTS assay to identify small molecule agonists of the retinoic acid receptor (RAR) signaling pathway (AID 1159553). In outline: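 Activation of retinol signaling was monitored via a RARE luciferase reporter in C3RL4 cells. After 6 hr compound treatment at 37 C, detection reagent was added for 30 min at room temperature before luminescence reading.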

Records with an inconclusive call do not appear. Active and inactive are the calls of the source. Unless noted, the call rests on the fitted dose curve; in most records, active means well fitted curve in the direction sought with a large enough effect in the repeat runs; inconclusive means weak or mixed curves; inactive means no such curve, though single readings can be large; an effect the other way counts as inactive or inconclusive.

Chain of Retinoic acid receptor RXR-alpha (Homo sapiens) (P19793 whole entry, looked up): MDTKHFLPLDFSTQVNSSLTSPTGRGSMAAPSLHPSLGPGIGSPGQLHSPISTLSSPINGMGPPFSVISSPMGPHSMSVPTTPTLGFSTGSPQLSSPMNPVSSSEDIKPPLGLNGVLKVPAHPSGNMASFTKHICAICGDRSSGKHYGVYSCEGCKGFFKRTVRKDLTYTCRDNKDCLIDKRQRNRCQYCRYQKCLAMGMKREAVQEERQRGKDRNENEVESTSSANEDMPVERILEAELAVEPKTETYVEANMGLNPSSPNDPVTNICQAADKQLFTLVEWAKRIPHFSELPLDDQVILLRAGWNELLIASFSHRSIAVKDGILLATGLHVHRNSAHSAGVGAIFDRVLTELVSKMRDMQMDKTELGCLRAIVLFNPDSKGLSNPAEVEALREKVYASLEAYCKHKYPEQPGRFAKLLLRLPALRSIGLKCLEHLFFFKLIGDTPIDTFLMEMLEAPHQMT

Turning to `Cc1cccc(C)c1NC(=O)c1cc(S(N)(=O)=O)c(Cl)cc1O`, the Potency entry in [1], in assay [3], in assay [4], in [5], in assay [6] and in assay [7] was “inactive” in each case. The Potency entry in [9], in assay [10], in assay [11] and in assay [12] was “inactive” in each case. The outcome in assay [2] and in assay [8] was inactive.

For the molecule `O=c1[nH][nH]c(=O)c2cc([N+](=O)[O-])ccc12`, the Potency result in [13], in [1], in assay [3], in [4], in assay [5] and in assay [6] was “inactive” each time. Also, the Potency entry in assay [7], in assay [9], in assay [10] and in assay [11] was “inactive” in each case. The molecule was classed as inactive in [2] and in [8].

`CC1CCCO1` (configuration not stated): the Potency result in assay [1], in assay [3], in [4], in [5], in assay [6] and in [7] was “inactive” each time. The Potency entry in assay [9], in assay [10] and in assay [11] was “inactive” throughout. Besides, the molecule was called inactive in [2] and in [8].

As to `O=C1NC(=O)c2cccc3cccc1c23`, the Potency result in assay [13], in [1], in [3], in [4], in [5] and in assay [6] was “inactive” throughout. Moreover, the Potency entry in [7], in assay [10], in [11], in assay [12] and in [14] was “inactive” in each case. Further, the call in [2] and in assay [8] was inactive.

As to `CC(CN(CCN(CC(C)OCCO)CC(C)OCCO)CC(C)OCCO)OCCO` (configuration not stated), the Potency entry in [13], in [1], in assay [3], in assay [4], in assay [5] and in [6] was “inactive” each time. Also, the Potency entry in assay [7], in [9], in assay [10], in assay [12] and in assay [14] was “inactive” each time. In addition, the molecule was classed as inactive in assay [2] and in assay [8].

`CCC(C)(C)C(=O)O`: the Potency entry in assay [13], in [1], in assay [3], in assay [4], in [5] and in assay [6] was “inactive” each time. Moreover, the Potency entry in assay [7], in [9], in assay [10], in [12] and in [14] was “inactive” in each case. Also, the molecule was called inactive in assay [2] and in assay [8].

With `OCC(CO)n1cnc(-c2ccc(F)cc2)c1-c1ccnc(Oc2ccccc2)n1`, the Potency entry in [13], in [1], in assay [3], in [4], in assay [5] and in assay [6] was “inactive” in each case. The Potency entry in assay [7], in [10] and in assay [11] was “inactive” each time. Moreover, the call in assay [2] and in [8] was inactive.

On to `CCOC(=O)Oc1ccc(CCNC(=O)[C@H](CCSC)NC(C)=O)cc1OC(=O)OCC`, for which the Potency entry in assay [13], in [1], in [3], in assay [4], in [5] and in [6] was “inactive” each time. Further, the Potency result in assay [7], in assay [9], in assay [10] and in assay [11] was “inactive” throughout. For the same molecule, the molecule was classed as inactive in assay [2] and in [8].

With `O=C(O)c1cccc(Oc2ccccc2)c1`, the Potency entry in [13], in [1], in [3], in assay [4], in [5] and in assay [6] was “inactive” throughout. The Potency entry in assay [7], in [10] and in assay [12] was “inactive” in each case. Further, the outcome in [2] and in assay [8] was inactive.

With `Cc1ccc(Cl)cc1N`, the Potency result in [13], in assay [1], in assay [3], in [4], in assay [5] and in assay [6] was “inactive” in each case. Besides, the Potency entry in assay [7], in assay [9], in [10], in [12] and in assay [14] was “inactive” in each case. Further, the molecule was classed as inactive in assay [2] and in [8].

In the case of `CC(=O)C(=O)CC(C)C`, the Potency entry in assay [1], in assay [3], in assay [4], in assay [5], in assay [6] and in assay [7] was “inactive” throughout. Moreover, the Potency result in assay [9] and in assay [10] was “inactive” throughout. Moreover, the call in assay [2] and in [8] was inactive.

With `CNCc1ccc(NC(=O)c2c[nH]c3c2C(=O)CCC3)cc1`, the Potency entry in assay [13], in assay [1], in [3], in assay [4], in assay [5] and in [6] was “inactive” in each case. For the same molecule, the Potency entry in [7], in assay [9], in assay [11] and in [12] was “inactive” each time. Also, the molecule was classed as inactive in [2] and in [8].

Consider `CC[C@H]1OC(=O)[C@H](C)[C@@H](O[C@H]2C[C@@](C)(OC)[C@@H](O)[C@H](C)O2)[C@H](C)[C@@H](O[C@@H]2O[C@H](C)C[C@H](N(C)C)[C@H]2O)[C@](C)(O)C[C@@H](C)CN(C)[C@H](C)[C@@H](O)[C@]1(C)O`, for which the Potency in [1] is 2900 nM (active). Further, the call in assay [2] and in [8] was inactive. In addition, the Potency result in [3], in assay [4], in assay [5], in [6], in assay [7] and in assay [11] was “inactive” in each case.

As for `CC(=O)Oc1cccc(O)c1`, the Potency result in assay [13], in assay [1], in assay [3], in assay [4], in [5] and in assay [6] was “inactive” throughout. The Potency result in assay [7], in assay [9] and in assay [10] was “inactive” throughout. In addition, the molecule was classed as inactive in assay [2] and in assay [8].

For `O=C(NS(=O)(=O)/C=C/c1ccccc1)c1ccc(F)cc1Cl`, the Potency entry in assay [13], in assay [1], in [3], in assay [4], in [5] and in [6] was “inactive” throughout. Moreover, the Potency result in [7], in assay [10], in assay [11] and in [12] was “inactive” throughout. Besides, the molecule was called inactive in [2] and in [8].

Take `Nc1ccc(NC(=O)c2ccc(N)cc2)cc1`: the Potency result in assay [13], in assay [3], in assay [4], in [5], in assay [6] and in [7] was “inactive” in each case. The Potency entry in assay [11] and in assay [12] was “inactive” in each case. Besides, the result in assay [2] and in assay [8] was inactive.

Turning to `CC(=O)OCC(=O)[C@@]1(OC(C)=O)[C@@H](C)C[C@H]2[C@@H]3C[C@H](F)C4=CC(=O)C=C[C@]4(C)[C@@]3(F)[C@@H](O)C[C@@]21C`, the Potency result in assay [13], in assay [1], in assay [3], in [4], in [5] and in assay [6] was “inactive” each time. For the same molecule, the Potency result in [7], in [10], in assay [11] and in assay [12] was “inactive” throughout. Besides, the molecule was called inactive in assay [2] and in assay [8].

Consider `ClC1=C(Cl)C1(Cl)Cl`, for which the Potency result in [1], in assay [3], in assay [4], in [5], in assay [6] and in [7] was “inactive” throughout. For the same molecule, the Potency result in assay [9], in assay [10] and in [11] was “inactive” in each case. The outcome in [2] and in assay [8] was inactive.

On to `CCCCCC`, for which the Potency result in [1], in assay [3], in assay [4], in [5], in [6] and in assay [7] was “inactive” each time. Moreover, the Potency result in assay [9], in assay [10], in [12] and in [14] was “inactive” in each case. For the same molecule, the call in [2] and in assay [8] was inactive.

As to `O=C1OC[C@H](Cc2cccc(O)c2)[C@H]1Cc1cccc(O)c1`, the Potency result in assay [1], in [3], in [4], in assay [5], in assay [6] and in assay [7] was “inactive” in each case. The Potency result in assay [9], in [10], in assay [12] and in assay [14] was “inactive” throughout. The outcome in [2] and in assay [8] was inactive.
